# According to PubChem BioAssay (EPA / NIEHS):
# Results filed as inconclusive are left out. Activity calls are given as the source filed them. Rule for the calls, unless noted: active = hit-call score of the fitted dose curve at least 0.9, where 1 is the maximum; inconclusive = response in the unintended direction; inactive = score below 0.9.
# What was measured:
# [1] = TOX21_p53_BLA_p2_viability: Viability Assessment in the Tox21 HCT-116 p53 Agonism Beta-lactamase Assay, Phase 2 (AID 2283591);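 note: compound exposure lasted 16 h at 37 °C; actives lower the ATP signal meaning cytotoxicity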
# Method in brief: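 Cytotoxicity readout: CellTiter-Glo ATP luminescence, 30 min at room temperature, after the beta-lactamase read. Cells were HCT116 exposed 16 h at 37C to compounds pin-transferred at 217-fold dilution from DMSO stocks.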
# [2] = TOX21_p53_BLA_p3_viability: Viability Assessment in the Tox21 HCT-116 p53 Agonism Beta-lactamase Assay, Phase 3 (AID 2283593);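 note: cells exposed to compound for 16 h before reading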
# Method in brief: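 Cellular ATP was quantified by CellTiter-Glo luminescence, read after 30 min at room temperature. Beforehand, HCT116 cells (4000/well) received compound 5 h post-seeding, 217-fold diluted from DMSO, then incubated 16 h at 37C.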
# [3] = molecular target: Cellular tumor antigen p53 (Homo sapiens) (UniProt P04637); assay: TOX21_p53_BLA_p3_ratio: Tox21 HCT-116 p53 Agonism Beta-lactamase Assay, Ratio, Phase 3 (AID 2283596)
# Method in brief: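 HCT116 p53-bla cells (4000/well) given compound in DMSO (217-fold dilution) after 5 h, incubated 16 h at 37C. CCF4-AM substrate 2 h at room temperature; 460/530 nm emission ratio, gain fitted against DMSO.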
# [4] = TOX21_p53_BLA_p4_viability: Viability Assessment in the Tox21 HCT-116 p53 Agonism Beta-lactamase Assay, Phase 4 (AID 2283597);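 note: hits lower the luminescence signal meaning cytotoxicity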
# Method in brief: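 Cells plated, 5 h pre-incubation; DMSO compounds pinned (217-fold dilution); 16 h, 37C/5% CO2; CCF4-AM 2 h RT; CellTiter-Glo 30 min RT; luminescence read.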
# [5] = TOX21_p53_BLA_p5_viability: Viability Assessment in the Tox21 HCT-116 p53 Agonism Beta-lactamase Assay, Phase 5 (AID 2283600)
# Method in brief: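 4000 cells/well; 5 h pre-incubation; DMSO compounds pin-transferred, 217-fold dilution; 16 h, 37C/5% CO2; CCF4-AM 2 h RT; CellTiter-Glo 30 min RT; luminescence.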
# [6] = molecular target: Cellular tumor antigen p53 (Homo sapiens) (UniProt P04637); assay: TOX21_p53_BLA_p5_ratio: Tox21 HCT-116 p53 Agonism Beta-lactamase Assay, Ratio, Phase 5 (AID 2283599)
# Method in brief: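 Beta-lactamase reporter ratio (blue 460 nm over green 530 nm, 405 nm excitation) after 2 h CCF4-AM loading, in HCT-116 cells exposed 16 h at 37 C to compounds pinned at 217-fold dilution. Increases relative to DMSO baseline scored.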
# [7] = molecular target: Cellular tumor antigen p53 (Homo sapiens) (UniProt P04637); assay: TOX21_p53_BLA_p4_ratio: Tox21 HCT-116 p53 Agonism Beta-lactamase Assay, Ratio, Phase 4 (AID 2283601)
# Method in brief: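 Signal is the blue/green (460nm/530nm) ratio of cleaved versus uncleaved CCF4-AM substrate, read after 2 h substrate loading. Cells were HCT116 carrying the p53-responsive beta-lactamase reporter, dosed 16 h at 37C, 5% CO2; CellTiter-Glo measured in parallel.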
# [8] = CCTE_Harrill_HTTr_Viability_MCF7: CCTE's 6-hour Cell Viability Assessment for the High-Throughput Transcriptomics (HTTr) Platform, in MCF-7 cells cultured in DMEM + 10% fetal bovine serum, Harrill Lab (AID 2284010; active = hit-call score of the fitted dose curve at least 0.9, where 1 is the maximum; inactive = score below 0.9)
# Method in brief: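 Cells were dosed with chemicals in an eight-point dilution series, imaged 6 hours later for propidium iodide uptake, and the endpoint was analyzed by bidirectional fitting against DMSO as negative control.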
# [9] = CCTE_Harrill_HTTr_Apoptosis_MCF7: CCTE's 6-hour Apoptosis Assessment for the High-Throughput Transcriptomics (HTTr) Platform, in MCF-7 cells cultured in DMEM + 10% fetal bovine serum, Harrill Lab (AID 2284011; active = hit-call score of the fitted dose curve at least 0.9, where 1 is the maximum; inactive = score below 0.9)
# Method in brief: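 MCF-7 (DMEM + 10% FBS), 384-well; 8-pt dilution series, 6 h chemical exposure; caspase-3/7 activation via CellEvent Caspase 3/7 Green, HCI; bidirectional fit vs DMSO.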
# [10] = CCTE_Harrill_HTTr_CellCount_MCF7: CCTE's Cell Proliferation Assessment for the High-Throughput Transcriptomics (HTTr) Platform, Harrill Lab (AID 2284012);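 note: count of Hoechst-stained nuclei per well by high-content imaging in MCF-7 cells; cells exposed to compound for six hours; intended direction is loss of nuclei count meaning fewer cells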
# Method in brief: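 Chemicals in eight-point dilution series are added to MCF-7 cells for six hours, nuclei are stained with Hoechst and imaged, and per-well nuclei counts are fitted in both directions relative to DMSO controls.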
# [11] = molecular target: PGR (gene 5241) (UniProt P06401); assay: TOX21_PR_BLA_Followup_Agonist_ratio: Tox21 HEK293 Progesterone Receptor (PR) Agonism Beta-lactamase Follow-Up Assay, Ratio (AID 2283933)
# Method in brief: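 HEK293T PR-UAS-bla, 2% CS-FBS; 6 hr preincubation, cpd/DMSO pinned, 16 hr 37C/5% CO2; LiveBLAzer B/G 2 hr RT; FRET ch2/ch1 ratio, agonist direction vs DMSO. Viability by CellTiter-Glo in same wells.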
# [12] = molecular target: PGR (gene 5241) (UniProt P06401); assay: TOX21_PR_BLA_Followup_Antagonist_ratio: Tox21 HEK293 Progesterone Receptor (PR) Antagonism Beta-lactamase Follow-Up Assay, Ratio (AID 2283934)
# Method in brief: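 HEK293T PR-UAS-bla, 2% CS-FBS; 6 hr plating, then cpd + R5020 (1 nM final), 16 hr 37C/5% CO2. B/G FRET substrate 2 h RT. Ratio ch2/ch1 vs DMSO; CellTiter-Glo viability multiplexed, autofluorescence checked.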
# [13] = TOX21_PR_BLA_Followup_Agonist_viability: Viability Assessment in the Tox21 HEK293 Progesterone Receptor (PR) Agonism Beta-lactamase Follow-Up Assay (AID 2283935);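 note: signal loss means lower viability so actives are cytotoxic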
# Method in brief: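 HEK293T PR-UAS-bla, 3,000 cells/well, 2% CS-FBS; 6 hr pre-incubation; cpd in DMSO, 16 hr 37C; LiveBLAzer 2 hr RT, then CellTiter-Glo 30 min RT, luminescence. Decrease = lost viability.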
# [14] = TOX21_PR_BLA_Followup_Antagonist_viability: Viability Assessment in the Tox21 HEK293 Progesterone Receptor (PR) Antagonism Beta-lactamase Follow-Up Assay (AID 2283936);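 note: hits lower the luminescence signal meaning cytotoxicity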
# Method in brief: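 PR-UAS-bla HEK293T cells (3,000/well, 2% charcoal-stripped FBS) given compound plus R5020 agonist, 16 h at 37C. CellTiter-Glo added after bla read, 30 min at room temperature; luminescence loss indicates cytotoxicity.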
# [15] = molecular target: PGR (gene 5241) (UniProt P06401); assay: TOX21_PR_LUC_Followup_Agonist: Tox21 HEK293 Progesterone Receptor (PR) Agonism Luciferase Follow-Up Assay (AID 2283937; active = hit-call score of the fitted dose curve at least 0.9, where 1 is the maximum; inactive = score below 0.9)
# Method in brief: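 Cells: HEK293-PR-A-luc, 3,000/well, 10% charcoal-stripped FBS assay medium. Compound added after 5 h; 16 h, 37C, 0% CO2. ONE-Glo luciferase, luminescence. Positive fit vs DMSO.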
# [16] = molecular target: PGR (gene 5241) (UniProt P06401); assay: TOX21_PR_LUC_Followup_Antagonist: Tox21 HEK293 Progesterone Receptor (PR) Antagonism Luciferase Follow-Up Assay (AID 2283938);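 note: curve fitted upward as signal gain over DMSO baseline despite antagonist label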
# Method in brief: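 Cells are grown 5 days in charcoal-stripped-FBS assay medium, plated, left 5 h, then dosed with compound and incubated 16 h. ONE-Glo reagent is added and luminescence read after 30 min.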
# [17] = TOX21_PR_LUC_Followup_Agonist_viability: Viability Assessment in the Tox21 HEK293 Progesterone Receptor (PR) Agonism Luciferase Follow-Up Assay (AID 2283941);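 note: loss of signal means cytotoxicity so actives lower viability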
# Method in brief: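 Cells were kept 5 days in charcoal-stripped serum medium before plating HEK293-PR-A-luc at 3,000 cells/well. After 5 h they received DMSO-dissolved compound and incubated 16 h at 37C. Viability was taken from CellTiter-Glo ATP luminescence.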
# Cellular tumor antigen p53 (Homo sapiens), sequence (P04637 whole entry, looked up): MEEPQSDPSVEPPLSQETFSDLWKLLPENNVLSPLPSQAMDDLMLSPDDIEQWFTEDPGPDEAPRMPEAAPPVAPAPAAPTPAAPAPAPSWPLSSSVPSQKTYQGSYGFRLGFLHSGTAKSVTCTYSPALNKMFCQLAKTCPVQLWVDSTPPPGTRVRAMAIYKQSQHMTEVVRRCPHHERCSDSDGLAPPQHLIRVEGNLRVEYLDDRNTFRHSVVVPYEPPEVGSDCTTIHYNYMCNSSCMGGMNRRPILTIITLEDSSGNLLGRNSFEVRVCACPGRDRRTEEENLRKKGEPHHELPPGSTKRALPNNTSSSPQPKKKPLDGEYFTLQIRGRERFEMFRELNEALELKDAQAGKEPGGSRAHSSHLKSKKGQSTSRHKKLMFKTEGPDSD
# PGR (gene 5241), sequence (P06401 whole entry, looked up): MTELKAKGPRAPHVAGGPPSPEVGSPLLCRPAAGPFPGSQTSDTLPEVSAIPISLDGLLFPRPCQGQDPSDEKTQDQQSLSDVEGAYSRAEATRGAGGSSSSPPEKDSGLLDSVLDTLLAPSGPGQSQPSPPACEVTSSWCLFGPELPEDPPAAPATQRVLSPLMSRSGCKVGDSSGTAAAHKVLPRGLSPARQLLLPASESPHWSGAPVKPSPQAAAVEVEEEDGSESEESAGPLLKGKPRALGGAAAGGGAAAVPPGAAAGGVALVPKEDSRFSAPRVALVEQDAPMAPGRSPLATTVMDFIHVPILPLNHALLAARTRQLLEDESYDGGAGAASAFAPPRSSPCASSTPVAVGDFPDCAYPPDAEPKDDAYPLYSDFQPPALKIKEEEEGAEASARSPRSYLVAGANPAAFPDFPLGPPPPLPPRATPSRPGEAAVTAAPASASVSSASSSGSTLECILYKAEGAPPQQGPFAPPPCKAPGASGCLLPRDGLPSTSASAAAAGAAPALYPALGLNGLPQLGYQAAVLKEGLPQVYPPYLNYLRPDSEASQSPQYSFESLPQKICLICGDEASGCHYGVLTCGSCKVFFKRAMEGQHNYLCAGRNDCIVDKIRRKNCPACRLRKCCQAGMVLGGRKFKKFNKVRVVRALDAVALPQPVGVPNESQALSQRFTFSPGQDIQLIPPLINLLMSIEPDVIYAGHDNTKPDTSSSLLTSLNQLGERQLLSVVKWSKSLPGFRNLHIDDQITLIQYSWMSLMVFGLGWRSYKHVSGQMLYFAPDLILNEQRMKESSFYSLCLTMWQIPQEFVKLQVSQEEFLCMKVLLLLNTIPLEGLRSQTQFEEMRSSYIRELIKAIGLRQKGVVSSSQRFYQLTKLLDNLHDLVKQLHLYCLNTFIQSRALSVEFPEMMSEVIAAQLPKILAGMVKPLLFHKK
compound,measurement,setting,value
CNC(C)Cc1ccccc1OC (configuration not stated),outcome,[1],inactive
same,outcome,[2],inactive
same,outcome,[3],inactive
same,outcome,[4],inactive
same,outcome,[5],inactive
CC(C)(O)C(Cl)(Cl)Cl,outcome,[1],inactive
same,outcome,[2],inactive
same,outcome,[3],inactive
same,outcome,[5],inactive
CC(Cc1ccccc1)NCc1ccccc1Cl (configuration not stated),outcome,[1],inactive
same,outcome,[2],inactive
same,outcome,[3],inactive
same,outcome,[4],inactive
same,outcome,[6],inactive
same,outcome,[7],inactive
CCOS(C)(=O)=O,outcome,[1],inactive
same,outcome,[2],inactive
same,outcome,[3],inactive
same,outcome,[4],inactive
same,outcome,[6],inactive
same,outcome,[7],inactive
CCCCc1c(C)nc(NCC)[nH]c1=O,outcome,[1],inactive
same,outcome,[2],inactive
same,outcome,[3],inactive
same,outcome,[4],inactive
same,outcome,[6],inactive
same,outcome,[5],inactive
same,outcome,[8],inactive
same,outcome,[9],inactive
same,outcome,[10],inactive
C[C@]12Cc3nonc3C[C@@H]1CC[C@@H]1[C@@H]2CC[C@@]2(C)[C@H]1CC[C@]2(C)O,outcome,[1],inactive
same,AC50,[2],25.7 µM (active)
same,outcome,[3],inactive
same,AC50,[4],23 µM (active)
same,outcome,[5],inactive
same,AC50,[11],6.11 µM (active)
same,outcome,[12],inactive
same,AC50,[13],35.1 µM (active)
same,outcome,[14],inactive
same,AC50,[15],0.862 µM (active)
same,outcome,[16],inactive
same,outcome,[17],inactive
NNC(=O)c1ccccc1,outcome,[1],inactive
same,outcome,[2],inactive
same,outcome,[3],inactive
same,outcome,[5],inactive
same,outcome,[7],inactive
